# Results reported in PubChem BioAssay.
# For some assays here: Entries with a potency or affinity are not part of this list. This is one part of the list. Active and inactive are the calls of the source.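 Rule for the calls, unless noted: active = primary screen inhibitor hit that blocks the TRPC4 channel at some tested dose, yielding a dose curve; inactive = the rest.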
# Columns and labels:
# [1] = tested on: TRPC4 beta (transient receptor potential cation channel C4), mouse; assay: activators of mouse TRPC4 channel, confirmation, cell-based, Fluo4 calcium, HEK293 TRPC4beta/mu-opioid, duplicates, 10 µM (AID 2426;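 active = fluorescence ratio normalized to control raised more than 50% in primary screen plus both repeat runs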); details: Fluo4 calcium fluorescence, at 10 µM; active compounds read high
# [2] = tested on: transient receptor potential cation channel C4 beta (TRPC4), mouse; assay: activators of mouse TRPC4 channel, confirmation, cell-based, second round, Fluo4, HEK293 TRPC4beta/mu-opioid, 1 µM (AID 2461;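 active = primary screen active and over 50% activation in each of two duplicate runs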); details: Fluo4 calcium fluorescence, at 1 µM; active compounds read high
# [3] = tested on: TRPC4 (transient receptor potential cation channel C4 beta), mouse; assay: positive allosteric modulators of mouse TRPC4, confirmation, cell-based, second round, Fluo-4, HEK293 TRPC4beta/mu-opioid, 1 µM (AID 2554;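 active = primary screen hit whose fluorescence ratio, in both repeats, exceeds the weak agonist control mean by 3 SD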); details: DAMGO EC20, Fluo-4 calcium flux, at 1 µM; active compounds read high
# [4] = tested on: TRPC4 beta (transient receptor potential cation channel C4), mouse; assay: positive allosteric modulators of mouse TRPC4, confirmation, cell-based, Fluo-4, HEK293 TRPC4beta/mu-opioid (AID 2555;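 active = primary screen hit whose calcium fluorescence ratio, in both repeats, exceeds the weak agonist control mean by 3 SD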); details: DAMGO EC20, Fluo-4 calcium flux, at 10 µM; active compounds read high
# [5] = target: Short transient receptor potential channel 4 (Mus musculus) (UniProt Q9QUQ5); assay: inhibitors of mouse TRPC4 channel, confirmation, cell-based, Fluo4, HEK293 TRPC4beta/mu-opioid (AID 2636;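 active = calcium signal cut by more than 3 SD below the full-agonist control yet still positive, in both repeats and the earlier primary screen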); details: DAMGO, Fluo4 calcium flux, at 10 µM; active compounds read high
# [6] = target: Short transient receptor potential channel 4 (Mus musculus) (UniProt Q9QUQ5); assay: inhibitors of mouse TRPC4 channel, confirmation, cell-based, second round, Fluo4, HEK293 TRPC4beta/mu-opioid, 1 µM (AID 2637;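 active = calcium signal ratio cut to more than 3 SD under the fully stimulated control mean yet still positive, in both repeats and the primary screen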); details: Fluo4 calcium flux, DAMGO, at 1 µM; active compounds read high
# [7] = target: Short transient receptor potential channel 4 (Mus musculus) (UniProt Q9QUQ5); assay: mouse TRPC4 channel activators, dose response, cell-based, HEK293 TRPC4/mu-opioid, Fluo-4 calcium (AID 434937;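 active = primary screen activator hit with a dose response curve and TRPC4 channel activation at any tested dose; inactive = no activation, no dose response, or not a primary hit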)
# [8] = target: Short transient receptor potential channel 4 (Mus musculus) (UniProt Q9QUQ5); assay: TRPC4 positive allosteric modulators, dose response, cell-based, HEK293 TRPC4/mu-opioid, Fluo-4 calcium, EC20 DAMGO (AID 434941;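 active = earlier screen potentiator hit that boosts the TRPC4 ion channel at some dose, with a dose response; inactive = no potentiation, no dose response, or not a prior hit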;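 note: calcium entry triggered by an EC20 dose of DAMGO at the co-expressed mu-opioid receptor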)
# [9] = target: Short transient receptor potential channel 4 (Mus musculus) (UniProt Q9QUQ5); assay: mouse TRPC4 channel inhibitors, dose response, cell-based, HEK293 TRPC4/mu-opioid, Fluo-4 calcium (AID 434942)
# [10] = target: Short transient receptor potential channel 6 (Mus musculus) (UniProt Q61143); assay: inhibition of mouse TRPC6 channel, confirmation, selectivity assay for TRPC4 inhibitor project, cell-based, HEK293, membrane potential dye, duplicate (AID 434948;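 active = active in primary screen and both duplicates, each dropping signal beyond three positive-control SD with fluorescence still positive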); details: HEK293 TRPC6, membrane potential dye fluorescence, at 10 µM; inhibition: active compounds read high, stimulated with maximal-effect acetylcholine unless noted; outcome: stimulated with maximal-effect acetylcholine unless noted
# [11] = target: Short transient receptor potential channel 6 (Mus musculus) (UniProt Q61143); assay: activation of mouse TRPC6 channel, confirmation, selectivity assay for TRPC4 activator project, cell-based, HEK293, membrane potential dye, duplicate (AID 434950;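 active = membrane potential signal rise above negative control mean plus 3 SD in both duplicates, also active in the earlier TRPC4 screen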); details: HEK293 TRPC6, membrane potential fluorescence, at 10 µM; active compounds read high
# [12] = target: Short transient receptor potential channel 6 (Mus musculus) (UniProt Q61143); assay: TRPC6 potentiation by TRPC4 potentiator hits, confirmation, selectivity assay for TRPC4 potentiator project, HEK293 cells, membrane potential dye, duplicate (AID 434952;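 active = compound raising the membrane signal above positive-control mean plus 3 SD in both repeats, and a primary screen hit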); details: HEK293 TRPC6, membrane potential dye fluorescence, at 10 µM; maximal acetylcholine added after compound unless noted
# [13] = target: Short transient receptor potential channel 4 (Mus musculus) (UniProt Q9QUQ5); assay: calcium flux activators in TRPC4/5HT1a cells, counter-screen for TRPC4 activator project, cell-based, second counter screen, HEK293 TRPC4/5HT1a, Fluo-4 (AID 434977;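 active = calcium signal rise above buffer-control mean plus 5 SD in both duplicates, and also a hit in the primary screen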); details: Fluo-4 calcium flux, at 10 µM; active compounds read high
# [14] = calcium flux inhibitors in TRPC4/5HT1a cells, confirmation, counter-screen for TRPC4 inhibitor project, cell-based, second counter screen, HEK293 TRPC4/5HT1a, Fluo-4 (AID 434978;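 active = primary screen active whose calcium signal fell more than 3 SD beyond the full-serotonin control mean in both duplicate plates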;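 note: serotonin given first at submaximal then at maximal dose after compound preincubation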); details: Fluo-4 calcium flux, at 10 µM; inhibition: active compounds read high, serotonin added to trigger calcium flux unless noted; outcome: serotonin added to trigger calcium flux unless noted
# [15] = tested on: TRPC4 (mouse), co-expressed with 5HT1a in HEK293; assay: calcium flux potentiators in TRPC4/5HT1a cells, confirmation, counter-screen for TRPC4 potentiator project, cell-based, second counter screen, HEK293 TRPC4/5HT1a, Fluo-4 (AID 434979;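 active = signal rise over 3 SD above mean of control wells given weak agonist, in both repeats and first screen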); details: Fluo-4 calcium flux, at 10 µM; outcome: serotonin added at its EC20 dose unless noted; potentiation: active compounds read high, serotonin added at its EC20 dose unless noted
# [16] = calcium flux activation in mu-opioid HEK293 cells, confirmation, counter-screen for TRPC4 activator project, cell-based, HEK293 mu-opioid receptor line (AID 449723;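 active = hit in primary screen, with calcium signal over 5 SD above buffer well mean in both duplicates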;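 note: counter screen cells carry the mu-opioid receptor alone and lack TRPC4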); details: Fluo-4 calcium fluorescence, at 10 µM; active compounds read high
# [17] = calcium flux enhancement in mu-opioid HEK293 cells, confirmation, counter-screen for TRPC4 allosteric potentiator project, cell-based, HEK293 mu-opioid receptor line (AID 449724;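 active = calcium signal rise more than 3 SD above the low-dose agonist control mean, in both duplicate plates and the primary screen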); details: Fluo-4 calcium flux, at 10 µM; compound added before EC20 DAMGO stimulus unless noted
# [18] = target: Inward rectifier potassium channel 2 (Mus musculus) (UniProt P35561); assay: mouse Kir2.1 channel blockers, retest, confirmation, cell-based, FluxOR thallium flux, duplicate (AID 2032;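 active = Primary-screen hit whose thallium flux fell at least 3 control SD below untreated wells in both duplicates, with normal baseline fluorescence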;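 note: 0% = blank wells without stimulus and 100% = stimulated no-compound controls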); details: Kir2.1-expressing cells, FluxOR thallium flux fluorescence, at 10 µM; active compounds read low
# [19] = nonspecific thallium flux effects in parental HEK293 cells, confirmation, counter-screen for Kir2.1 inhibitor project, cell-based, FluxOR thallium flux, duplicate, single concentration (AID 2105;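 active = dye signal at least 3 control SD above or below untreated wells in both duplicates, raw fluorescence within 3, either direction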;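 for FluxOR signal as % of negative control (100 = no effect): percent is based on the flux ratio of peak minus minimum fluorescence over baseline F0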); details: FluxOR thallium flux fluorescence, at 10 µM; 0% = unstimulated blank wells
# Short transient receptor potential channel 4 (Mus musculus), sequence (Q9QUQ5 whole entry, looked up): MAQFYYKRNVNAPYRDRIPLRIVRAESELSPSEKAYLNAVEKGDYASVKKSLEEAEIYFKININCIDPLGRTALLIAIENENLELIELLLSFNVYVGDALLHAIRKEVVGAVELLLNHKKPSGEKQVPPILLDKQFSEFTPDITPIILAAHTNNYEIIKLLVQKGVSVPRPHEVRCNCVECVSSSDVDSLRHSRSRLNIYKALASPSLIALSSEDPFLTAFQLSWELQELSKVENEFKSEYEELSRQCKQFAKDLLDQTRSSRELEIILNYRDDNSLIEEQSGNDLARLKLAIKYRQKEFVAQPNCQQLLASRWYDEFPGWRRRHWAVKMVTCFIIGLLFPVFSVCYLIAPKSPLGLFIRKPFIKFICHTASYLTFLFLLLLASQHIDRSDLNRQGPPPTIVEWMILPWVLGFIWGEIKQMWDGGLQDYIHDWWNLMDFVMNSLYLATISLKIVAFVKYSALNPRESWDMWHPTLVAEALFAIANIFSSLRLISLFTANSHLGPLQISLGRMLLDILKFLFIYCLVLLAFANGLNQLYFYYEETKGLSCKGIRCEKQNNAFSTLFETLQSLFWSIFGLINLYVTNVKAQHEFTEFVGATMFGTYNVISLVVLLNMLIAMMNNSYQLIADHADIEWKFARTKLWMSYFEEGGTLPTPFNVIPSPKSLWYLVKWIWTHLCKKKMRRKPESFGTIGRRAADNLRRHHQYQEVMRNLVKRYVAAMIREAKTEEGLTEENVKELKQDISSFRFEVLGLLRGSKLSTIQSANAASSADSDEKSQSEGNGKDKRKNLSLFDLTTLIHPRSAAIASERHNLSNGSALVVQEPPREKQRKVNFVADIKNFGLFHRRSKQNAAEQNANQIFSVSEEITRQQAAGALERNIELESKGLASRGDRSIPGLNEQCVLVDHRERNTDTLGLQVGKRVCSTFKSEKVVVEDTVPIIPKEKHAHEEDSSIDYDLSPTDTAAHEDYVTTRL
# Short transient receptor potential channel 6 (Mus musculus), sequence (Q61143 whole entry, looked up): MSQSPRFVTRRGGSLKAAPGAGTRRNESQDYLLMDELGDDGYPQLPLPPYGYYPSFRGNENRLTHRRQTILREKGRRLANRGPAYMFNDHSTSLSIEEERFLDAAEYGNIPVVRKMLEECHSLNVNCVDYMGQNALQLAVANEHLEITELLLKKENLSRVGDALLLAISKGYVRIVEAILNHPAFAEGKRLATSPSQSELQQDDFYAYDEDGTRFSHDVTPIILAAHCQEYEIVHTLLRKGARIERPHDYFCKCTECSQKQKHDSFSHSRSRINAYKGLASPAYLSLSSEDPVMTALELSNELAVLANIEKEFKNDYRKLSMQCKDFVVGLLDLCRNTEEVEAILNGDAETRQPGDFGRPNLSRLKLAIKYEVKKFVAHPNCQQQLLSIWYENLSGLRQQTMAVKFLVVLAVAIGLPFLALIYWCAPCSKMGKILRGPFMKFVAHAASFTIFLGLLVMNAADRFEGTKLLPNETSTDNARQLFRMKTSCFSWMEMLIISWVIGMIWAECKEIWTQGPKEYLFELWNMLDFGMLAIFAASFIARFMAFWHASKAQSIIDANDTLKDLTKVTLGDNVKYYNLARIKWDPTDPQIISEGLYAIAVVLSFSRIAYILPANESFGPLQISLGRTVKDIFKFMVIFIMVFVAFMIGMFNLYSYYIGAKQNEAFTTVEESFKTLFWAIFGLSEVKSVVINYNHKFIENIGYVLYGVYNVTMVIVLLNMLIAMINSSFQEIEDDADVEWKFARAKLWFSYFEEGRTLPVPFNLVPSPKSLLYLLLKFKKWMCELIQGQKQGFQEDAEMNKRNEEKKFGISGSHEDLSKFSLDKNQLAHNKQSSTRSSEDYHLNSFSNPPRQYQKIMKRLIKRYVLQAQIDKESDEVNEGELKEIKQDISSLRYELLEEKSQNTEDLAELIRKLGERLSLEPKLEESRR
# Inward rectifier potassium channel 2 (Mus musculus), sequence (P35561 whole entry, looked up): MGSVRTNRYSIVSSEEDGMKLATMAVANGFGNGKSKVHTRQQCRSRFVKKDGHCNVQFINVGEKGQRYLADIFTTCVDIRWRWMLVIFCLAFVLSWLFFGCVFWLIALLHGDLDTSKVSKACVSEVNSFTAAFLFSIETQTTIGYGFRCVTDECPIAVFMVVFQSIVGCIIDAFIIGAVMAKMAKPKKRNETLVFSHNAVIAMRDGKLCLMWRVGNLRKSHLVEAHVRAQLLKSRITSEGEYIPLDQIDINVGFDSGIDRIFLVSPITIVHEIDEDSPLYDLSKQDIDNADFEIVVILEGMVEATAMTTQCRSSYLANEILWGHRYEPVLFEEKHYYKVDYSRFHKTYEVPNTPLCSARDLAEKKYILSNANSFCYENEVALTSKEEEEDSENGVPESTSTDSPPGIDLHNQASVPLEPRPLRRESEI
structure (smiles),measurement,setting,value
CCN1CCN(c2cc(N3CCCC3)c([N+](=O)[O-])cc2F)CC1,outcome,[1],inactive
same,outcome,[2],inactive
same,potentiation,[3],31% (active)
same,potentiation,[4],11% (active)
same,outcome,[5],inactive
same,outcome,[6],inactive
same,outcome,[7],inactive
same,outcome,[8],inactive
same,outcome,[9],inactive
same,outcome,[10],inactive
same,outcome,[11],inactive
same,outcome,[12],inactive
same,outcome,[13],inactive
same,outcome,[14],inactive
same,potentiation,[15],17.9% (active)
same,outcome,[16],inactive
same,outcome,[17],inactive
Fc1ccc(N2CCN(Cc3ccc4c(c3)OCO4)CC2)cc1,"Tl flux remaining, % of negative control (active compounds read low)",[18],36.5% (active)
same,outcome,[19],inactive
CCn1ccnc1CN1CCCC(C(=O)c2cccc(C(F)(F)F)c2)C1 (configuration not stated),outcome,[1],inactive
same,outcome,[2],inactive
same,outcome,[3],inactive
same,outcome,[4],inactive
same,outcome,[5],inactive
same,outcome,[6],inactive
same,outcome,[7],inactive
same,outcome,[8],inactive
same,outcome,[9],inactive
same,outcome,[10],inactive
same,outcome,[11],inactive
same,outcome,[12],inactive
same,outcome,[13],inactive
same,outcome,[14],inactive
same,outcome,[15],inactive
same,outcome,[16],inactive
same,outcome,[17],inactive
Clc1ccc(N2CCNCC2)nn1,outcome,[1],inactive
same,outcome,[2],inactive
same,potentiation,[3],14% (active)
same,outcome,[4],inactive
same,outcome,[5],inactive
same,outcome,[6],inactive
same,outcome,[7],inactive
same,outcome,[8],inactive
same,outcome,[9],inactive
same,outcome,[10],inactive
same,outcome,[11],inactive
same,outcome,[12],inactive
same,outcome,[13],inactive
same,outcome,[14],inactive
same,potentiation,[15],16.3% (active)
same,outcome,[16],inactive
same,outcome,[17],inactive
COc1ccc(Br)cc1CNCCc1cccc(Cl)c1,"Tl flux remaining, % of negative control (active compounds read low)",[18],15.5% (active)
same,outcome,[19],inactive
CN(C)CCn1cnc2ccccc21,outcome,[1],inactive
same,outcome,[2],inactive
same,outcome,[3],inactive
same,outcome,[4],inactive
same,outcome,[5],inactive
same,outcome,[6],inactive
same,outcome,[7],inactive
same,outcome,[8],inactive
same,outcome,[9],inactive
same,outcome,[10],inactive
same,outcome,[11],inactive
same,outcome,[12],inactive
same,outcome,[13],inactive
same,outcome,[14],inactive
same,potentiation,[15],19.9% (active)
same,outcome,[16],inactive
same,outcome,[17],inactive
CN1CCN(Cc2cc(=O)n3ccsc3n2)CC1,outcome,[1],inactive
same,outcome,[2],inactive
same,outcome,[3],inactive
same,outcome,[4],inactive
same,outcome,[5],inactive
same,outcome,[6],inactive
same,outcome,[7],inactive
same,outcome,[8],inactive
same,outcome,[9],inactive
same,outcome,[10],inactive
same,outcome,[11],inactive
same,outcome,[12],inactive
same,outcome,[13],inactive
same,outcome,[14],inactive
same,potentiation,[15],20% (active)
same,outcome,[16],inactive
same,outcome,[17],inactive
COc1ccc(C[C@@H]2c3cc(O)c(OC)cc3CCN2C)cc1O,outcome,[1],inactive
same,outcome,[2],inactive
same,outcome,[3],inactive
same,outcome,[4],inactive
same,outcome,[5],inactive
same,outcome,[6],inactive
same,outcome,[7],inactive
same,outcome,[8],inactive
same,outcome,[9],inactive
same,outcome,[10],inactive
same,outcome,[11],inactive
same,outcome,[12],inactive
same,outcome,[13],inactive
same,outcome,[14],inactive
same,outcome,[15],inactive
same,outcome,[16],inactive
same,outcome,[17],inactive
CNCC(O)c1cc(F)c(OCc2ccccc2)c(OCc2ccccc2)c1F (configuration not stated),"Tl flux remaining, % of negative control (active compounds read low)",[18],34.5% (active)
same,FluxOR signal as % of negative control (100 = no effect),[19],74% (active)
Cc1cc(OC(C)C(=O)NCc2ccncc2)c2c3c(c(=O)oc2c1)CCCC3 (configuration not stated),outcome,[1],inactive
same,outcome,[2],inactive
same,outcome,[3],inactive
same,outcome,[4],inactive
same,outcome,[5],inactive
same,outcome,[6],inactive
same,outcome,[7],inactive
same,outcome,[8],inactive
same,outcome,[9],inactive
same,outcome,[10],inactive
same,outcome,[11],inactive
same,outcome,[12],inactive
same,outcome,[13],inactive
same,outcome,[14],inactive
same,outcome,[15],inactive
same,outcome,[16],inactive
same,outcome,[17],inactive
Clc1ccc2c(c1)C(c1ccccc1Cl)=NCc1nnc(N3CCN(CCOc4ccccc4)CC3)n1-2,outcome,[1],inactive
same,outcome,[2],inactive
same,outcome,[3],inactive
same,potentiation,[4],9% (active)
same,outcome,[5],inactive
same,outcome,[6],inactive
same,outcome,[7],inactive
same,outcome,[8],inactive
same,outcome,[9],inactive
same,outcome,[10],inactive
same,outcome,[11],inactive
same,outcome,[12],inactive
same,outcome,[13],inactive
same,outcome,[14],inactive
same,potentiation,[15],13.8% (active)
same,outcome,[16],inactive
same,outcome,[17],inactive
COc1ccc(C(=O)C2CN(C)CC2c2ccc(Cl)cc2)cc1 (configuration not stated),outcome,[1],inactive
same,outcome,[2],inactive
same,outcome,[3],inactive
same,outcome,[4],inactive
same,outcome,[5],inactive
same,outcome,[6],inactive
same,outcome,[7],inactive
same,outcome,[8],inactive
same,outcome,[9],inactive
same,outcome,[10],inactive
same,outcome,[11],inactive
same,outcome,[12],inactive
same,outcome,[13],inactive
same,outcome,[14],inactive
same,outcome,[15],inactive
same,outcome,[16],inactive
same,outcome,[17],inactive
COC(=O)C(O)(c1ccc(NC(=S)NC(=O)c2ccc(Cl)cc2Cl)c(C)c1)C(F)(F)F (configuration not stated),outcome,[1],inactive
same,outcome,[2],inactive
same,outcome,[3],inactive
same,potentiation,[4],18% (active)
same,outcome,[5],inactive
same,outcome,[6],inactive
same,outcome,[7],inactive
same,outcome,[8],inactive
same,outcome,[9],inactive
same,outcome,[10],inactive
same,outcome,[11],inactive
same,outcome,[12],inactive
same,outcome,[13],inactive
same,outcome,[14],inactive
same,potentiation,[15],24.2% (active)
same,outcome,[16],inactive
same,outcome,[17],inactive
CN1CCN(c2cccc3c2C(=O)c2ccccc2C3=O)CC1,outcome,[1],inactive
same,outcome,[2],inactive
same,potentiation,[3],16% (active)
same,potentiation,[4],8% (active)
same,outcome,[5],inactive
same,outcome,[6],inactive
same,outcome,[7],inactive
same,outcome,[8],inactive
same,outcome,[9],inactive
same,outcome,[10],inactive
same,outcome,[11],inactive
same,outcome,[12],inactive
same,outcome,[13],inactive
same,outcome,[14],inactive
same,outcome,[15],inactive
same,outcome,[16],inactive
same,outcome,[17],inactive
FC(F)(F)c1ccc(CN2CCNCC2)cc1,outcome,[1],inactive
same,outcome,[2],inactive
same,potentiation,[3],26% (active)
same,potentiation,[4],22% (active)
same,outcome,[5],inactive
same,outcome,[6],inactive
same,outcome,[7],inactive
same,outcome,[8],inactive
same,outcome,[9],inactive
same,outcome,[10],inactive [setting not given]
same,outcome,[11],inactive
same,outcome,[12],inactive [setting not given]
same,outcome,[13],inactive
same,outcome,[14],inactive [setting not given]
same,potentiation,[15],25.6% [active compounds read high] (active)
same,outcome,[16],inactive
same,outcome,[17],inactive [setting not given]
C#CCN1C(=O)C2(C(C#N)=C(N)OC(C)=C2C(=O)OCc2ccccc2)c2ccccc21 (configuration not stated),outcome,[1],inactive
same,outcome,[2],inactive
same,outcome,[3],inactive
same,potentiation,[4],11% (active)
same,outcome,[5],inactive
same,outcome,[6],inactive
same,outcome,[7],inactive
same,outcome,[8],inactive
same,outcome,[9],inactive
same,outcome,[10],inactive
same,outcome,[11],inactive
same,outcome,[12],inactive
same,outcome,[13],inactive
same,outcome,[14],inactive
same,potentiation,[15],28.9% (active)
same,outcome,[16],inactive
same,outcome,[17],inactive
